Screens from PubChem.
S1P2 antag = blocks the human S1P2 receptor | O95136 | cell-based S1P2 antagonist assay, inhibition at 5 uM | inhibition, % at 5 µM | hit rate 0.21% among 97,000 | AID 736; in the data active = inhibition above about 45%;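 also: CRE beta-lactamase reporter cells expressing human S1P2 stimulated with S1P; 0% = agonist at EC80 alone and 100% = agonist plus reference antagonist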
PLAP act = activates human placental alkaline phosphatase | purified PLAP enzyme, luminescent substrate read-out; hits give high values | activation fold at 20 µM | hit rate 1.2% among 96,000; in the data active = activation fold above about 2
Target sequence (P05187 whole entry, looked up): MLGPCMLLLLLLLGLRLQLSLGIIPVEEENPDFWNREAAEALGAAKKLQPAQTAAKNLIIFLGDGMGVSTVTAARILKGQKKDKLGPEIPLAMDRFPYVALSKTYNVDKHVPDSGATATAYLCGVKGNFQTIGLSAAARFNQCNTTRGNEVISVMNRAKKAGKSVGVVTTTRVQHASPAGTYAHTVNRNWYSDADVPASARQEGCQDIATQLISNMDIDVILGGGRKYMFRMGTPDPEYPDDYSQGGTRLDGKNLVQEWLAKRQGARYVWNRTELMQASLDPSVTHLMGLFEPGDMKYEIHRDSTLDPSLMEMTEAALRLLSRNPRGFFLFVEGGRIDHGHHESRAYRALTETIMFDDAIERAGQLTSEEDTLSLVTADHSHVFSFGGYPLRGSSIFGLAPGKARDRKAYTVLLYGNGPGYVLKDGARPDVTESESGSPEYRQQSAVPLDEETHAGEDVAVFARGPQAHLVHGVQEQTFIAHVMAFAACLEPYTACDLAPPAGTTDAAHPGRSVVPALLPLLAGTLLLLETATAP
S1P2 agonist = activates the human S1P2 receptor; O95136; S1P2-expressing cell line, agonist reporter read-out; activation, % at 4.5 µM; hit rate 0.46% among 97,000; in the data active = activation above about 16%;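 also: 0% = vehicle low control and 100% = maximal reference agonist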
GALR2 agonist = activates the human galanin receptor 2. AID 803. O43603. activation, % (no concentration beside the values). GALR2-expressing cells, agonist activation read-out. hit rate 0.48% among 140,000; in the data active = activation above about 5%, passing the limit was not always enough;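 also: 0% = vehicle buffer wells and 100% = reference agonist at full effect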
GALR2 blocker = antagonists of human galanin receptor 2 (GALR2) | hit rate 0.39% among 140,000 | inhibition, % at 4 µM | GALR2-expressing cells, antagonist mode | O43603; in the data active = inhibition above about 27%;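 also: cells stimulated with galanin 1-16 at roughly its EC80; 0% = agonist challenge control and 100% = basal control without agonist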
GALR2 agon conf = GALR2 (human) agonism confirmed; shares compounds with GALR2 agonist; activation, % at 5.6 µM; hit rate 10% among 460; GALR2-expressing cells, agonist activation; AID 864; in the data active = activation above about 8.4%;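 also: 0% = buffer-only vehicle wells and 100% = full reference agonist response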
BLA activ ctr = activates beta-lactamase reporter in GALR2 agonist counterscreen | shares compounds with GALR2 agonist | CHO NFAT-bla reporter, beta-lactamase FRET activation | AID 865 | hit rate 10% among 460 | activation, % at 5.6 µM;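 active = activation above the screen-wide mean activation plus 3 SD, cut at about 8% in these data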;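 also: 0% = DMSO with PBS wells and 100% = thapsigargin positive control wells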
An asterisk follows results filed as active; x = not tested or not shown. Compounds with a hit are over-represented: about 2% of the library has one in this group of screens.

SMILES | S1P2 antag | PLAP act | S1P2 agonist | GALR2 agonist | GALR2 blocker | GALR2 agon conf | BLA activ ctr
O=c1c(Cl)c(N/N=C/c2ccc(Cl)cc2)cnn1-c1ccccc1 | x | x | x | 2.1 | -5.4 | x | x
O=C(CCSCCc1ccccn1)Nc1ccc(Br)cc1F | x | x | x | -0.7 | 3.3 | x | x
O=C(CSc1nnnn1-c1cccc(Cl)c1)Nc1ccc2c(c1)CCC2 | x | x | x | 8.8* | -3.2 | 5.8 | 5.6
CCCCN1c2cc(C)c(O)cc2C(C(=O)OCC)C1C (configuration not stated) | 3.6 | 0.6 | -11.3 | -1.8 | -12.3 | x | x
[O-][n+]1onc2c3cc(-c4ccccc4)nnc3ccc21 | 22.6 | 1.1 | -9.6 | -3.2 | 13.4 | x | x
O=C(NC1CC1)C1=COCCO1 | -13.8 | 1 | -4.1 | -1.0 | -7.0 | x | x
O=C1CCCC(=O)N1c1ccc(N2CCN(c3ccc([N+](=O)[O-])cc3)CC2)c([N+](=O)[O-])c1 | x | x | x | 0.6 | 4.2 | x | x
O=C(Nc1cccc(O)c1)C(Cc1ccccc1)N1C(=O)c2cccc3cccc(c23)C1=O (configuration not stated) | x | x | x | 10.5* | -1.9 | 5.2 | 0.5
Brc1ccc(-c2ccc(/C=N/Nc3nncc(-c4ccccc4)n3)o2)cc1 | -7.5 | 0.8 | -2.2 | -1.6 | 2.4 | x | x
Cn1c(=O)c(C(=O)CN2CCOCC2)c(N)n(Cc2ccccc2)c1=O | 10.0 | 1.2 | -2.3 | -1.8 | 0.5 | x | x
O=C1c2ccccc2C(=O)N1Cc1nc2ccccc2c(=O)n1CCN1CCOCC1 | 18.4 | x | -4.1 | -2.7 | 5.2 | x | x
COc1ccc2c(COC(=O)CNC(=O)C34CC5CC(CC(C5)C3)C4)cc(=O)oc2c1 | x | x | x | -0.1 | -3.3 | x | x
C(=C\c1ccco1)/C1=NN(c2ccccc2)C(c2ccco2)C1 (configuration not stated) | x | x | x | 72.3* | 16.8 | 27.4* | 38.8*
COC(=O)c1cc2c(ccn2-c2ccc(F)cc2)n1CC(C)C | 4.6 | 1.1 | -4.0 | 8.8* | -26.4 | 2.9 | 5.9
CC(=O)c1nn(-c2ccc(Br)cc2)cc1C(=O)c1ccco1 | -10.1 | x | -0.9 | -1.1 | -7.1 | x | x
CCOC(=O)c1ccc2[nH]c(C)c(CCC(C)=O)c(=O)c2c1 | 13.1 | 1 | 0.4 | -1.6 | -9.4 | x | x
C=CCOc1ccc(C2/C(=C(\O)c3ccc(F)cc3)C(=O)C(=O)N2CCCN(C)C)cc1 (configuration not stated) | 5.6 | 1.4 | -10.3 | 8.3* | 6.6 | -0.5 | 0.2
Cc1ccc(NC(=O)Cn2c(/C=C/c3ccccc3)nc3ccccc32)cc1C | -5.2 | 1.1 | -4.7 | 8.2 | 2.7 | 6.2 | 7.3
CCCC(=O)c1ccc(N2CCN(C(=O)OCC)CC2)c(F)c1 | 7.4 | 1 | -2.6 | 30.4* | -4.7 | -0.7 | -0.2
CCN(CC)S(=O)(=O)c1ccc(-c2nnc(SCC(C)=O)o2)cc1 | -13.8 | 1.7 | -5.5 | 10.1 | -8.0 | -0.5 | -1.0
O=C(CC1Nc2ccccc2NC1=O)Nc1cc(Cl)cc(Cl)c1 (configuration not stated) | -0.6 | 1.2 | 15.9 | 12.9* | -0.7 | 12.1* | 9.9*
CC(=O)c1nn(-c2ccc(Br)cc2)cc1C(=O)c1ccccc1 | x | x | x | 8.6* | 10.5 | 3.6 | 0.4
CCOc1ccc(C(=O)/C=C/c2cn(CN3CCN(C)CC3)c3ccccc23)cc1 | 9.7 | 1.2 | 4.3 | 12.0* | 11.7 | 1.9 | 3.6
COc1ccc(C2c3c(oc4ccc(Cl)cc4c3=O)C(=O)N2Cc2ccco2)cc1OC (configuration not stated) | x | 1.1 | x | 21.1* | 11.8 | 7.3 | 4.8
COc1ccc(C(=O)/C=C/c2cn(CN3CCN(C)CC3)c3ccccc23)cc1 | 14.4 | 1.4 | 2.1 | 5.7 | 8.9 | x | x
SMILES | S1P2 antag | PLAP act | S1P2 agonist | GALR2 agonist | GALR2 blocker | GALR2 agon conf | BLA activ ctr
O=C(CSc1ccc2nnc(-c3cccc(F)c3)n2n1)N1CCCc2ccccc21 | x | x | x | 9.1* | 2.5 | 9.7* | 7.8
O=C(Nc1ccccc1Cl)O/N=C/c1ccncc1 | 10.2 | x | -6.0 | -2.9 | 1.1 | x | x
CCC(=O)Nc1ccc(S(=O)(=O)Nc2ccc(Cl)nn2)cc1 | x | x | x | -0.3 | -3.0 | x | x
CCOc1ccc(Nc2nc(Cc3nnc(SCC(=O)NCc4ccco4)n3CC)cs2)cc1 | -11.4 | 1.3 | -5.8 | 12.2* | -16.8 | 11.5* | 26.8*
Cc1ccc(NC2=C(Cl)C(=O)OC2OC(=O)c2ccco2)cc1 (configuration not stated) | -4.7 | 0.8 | -3.1 | 35.3* | 7.9 | -1.1 | -1.5
CC1CN(CC(=O)c2c(N)n(Cc3ccccc3)c(=O)n(C)c2=O)CC(C)O1 (configuration not stated) | 0.6 | 1.3 | -6.7 | 44.1* | -3.4 | -0.4 | -2.1
Cc1nc2c(-c3ccc(F)cc3)c(C)nn2c(C)c1CCC(=O)NCCN1CCOCC1 | -10.5 | 1.6 | -4.6 | -0.6 | 1.2 | x | x
COc1cccc(C(=O)Nc2nnc(-c3cccs3)s2)c1 | 0.1 | 0.8 | 0.3 | 0.1 | 11.2 | x | x
CCOC(=O)C(C(=O)OCC)C(C(=O)OCC)N1CCOCC1 (configuration not stated) | 8.5 | 1.4 | -8.1 | -2.1 | 8.2 | x | x
CC1CCc2cc(F)cc3c(O)c(C(=O)NCc4ccco4)c(=O)n1c23 (configuration not stated) | 17.0 | 1.1 | -10.0 | 9.5* | 0.3 | -0.3 | -1.1
O=C(CSc1ncc(-c2ccccc2)n1CC1CCCO1)N1CCCCC1 (configuration not stated) | x | 1.6 | x | -0.1 | -2.4 | x | x
COC(=O)c1cn(NC(=O)c2cccc(N(C)C)c2)c(=O)c2ccccc12 | 5.9 | 1 | -3.3 | -1.0 | -9.5 | x | x
N#Cc1c(-c2ccccc2)cc(-c2ccco2)c(C#N)c1N | -34.8 | 1.1 | 10.9 | 9.6 | -5.7 | 7.7 | 10.7*
O=C(Nc1ccccc1-c1nnn(CC(=O)N2CCCc3ccccc32)n1)c1ccc(Cl)cc1 | -15.8 | x | -2.6 | 27.7* | 5.3 | -0.6 | -1.6
CN1C(=O)/C(=C/C=C2\SCCN2C)SC1=S | x | x | x | -1.0 | -6.2 | x | x
COCc1nnc(NC(=O)C(C)C)s1 | -9.2 | 0.9 | 3.5 | 135.6* | -1.2 | -0.7 | 0.3
CCOc1ccc(N(CC)S(=O)(=O)c2ccc3c(c2)n(C)c(=O)c(=O)n3C)cc1 | -4.7 | 1.1 | -3.0 | -2.4 | -7.2 | x | x
CC(=O)Nc1ccc2[nH]c(C)c(CC=C(Cl)Cl)c(=O)c2c1 | -16.7 | 0.8 | -1.6 | 14.2* | 7.0 | -1.4 | -3.5
CC(=O)c1cccc(NC(=O)c2ccc(Br)o2)c1 | x | 0.9 | x | -1.2 | 13.2 | x | x
CCOC(=O)N1CCN(C(=O)c2ccc3c(=O)n(CCc4ccccc4)c(=S)[nH]c3c2)CC1 | 6.8 | 1.4 | -3.7 | 10.8 | -11.6 | 0.3 | 0.1
O=C(NCc1cccnc1)c1ccccc1[N+](=O)[O-] | x | x | x | 0.0 | 4.0 | x | x
N#C/C(=C\c1c(N2CCCCC2)nc2ccccn2c1=O)C(=O)NC1CCS(=O)(=O)C1 (configuration not stated) | x | x | x | 12.6* | -5.5 | -0.3 | -0.1
